These results are taken from PubChem BioAssay (NCATS).

Assay [1] can be described thus: AP1 Signaling Pathway (AID 357; active = well fitted curve in either direction with a large enough effect, not every such curve was filed as active;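 note: ME-180 reporter cells stimulated with EGF at its EC50 level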). The procedure, abridged:
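Cells are seeded overnight, exposed to compound titrations and an EC50 level of EGF for 5 hours at 37 °C, then loaded with CCF4 dye for 2.5 hours. Beta-lactamase activity under the AP-1 element is read as a blue/green ratio.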

The target in assay [2] is Cytochrome P450 1A2 (Homo sapiens) (UniProt P05177). The assay can be described thus: p450-cyp1a2 (AID 410). Note: potency is the fitted concentration of half-maximal effect. In outline: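 Luminescent demethylation readout: Luciferin-ME (100uM, equal to Km) turned over by 20nM CYP1A2 for 60 min at room temperature after NADPH regeneration addition, following 10 min compound preincubation. Normalization used 57 uM furafylline as full inhibition.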
Cytochrome P450 1A2 (Homo sapiens), sequence (P05177 whole entry, looked up): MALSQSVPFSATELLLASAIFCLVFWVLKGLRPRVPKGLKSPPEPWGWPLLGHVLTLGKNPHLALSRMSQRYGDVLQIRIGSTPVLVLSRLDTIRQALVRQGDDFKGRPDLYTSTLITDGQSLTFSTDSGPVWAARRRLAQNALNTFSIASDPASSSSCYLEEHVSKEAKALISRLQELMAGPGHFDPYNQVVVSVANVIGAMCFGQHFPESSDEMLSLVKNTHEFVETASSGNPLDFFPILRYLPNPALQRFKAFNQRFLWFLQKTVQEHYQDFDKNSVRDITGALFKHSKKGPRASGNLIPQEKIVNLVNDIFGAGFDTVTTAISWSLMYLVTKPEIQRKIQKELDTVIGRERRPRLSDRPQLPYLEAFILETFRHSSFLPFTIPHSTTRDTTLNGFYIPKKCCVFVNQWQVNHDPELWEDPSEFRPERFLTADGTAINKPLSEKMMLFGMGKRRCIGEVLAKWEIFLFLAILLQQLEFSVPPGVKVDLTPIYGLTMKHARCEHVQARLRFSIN

Assay [3] deals with Lysosomal acid glucosylceramidase (Homo sapiens) (UniProt P04062). Description: Glucocerebrosidase-p2 (AID 348; in the data active = potency below about 10 µM; note: potency is the fitted concentration of half-maximal effect). The note with it: purified GBA, blue fluorogenic substrate, 40 min. In outline: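 Normal human glucocerebrosidase (0.2 nM) with blue fluorogenic substrate (80 uM final) in citrate/phosphate pH 5.9 with 10mM sodium taurocholate, 0.01% tween-20; 40 min RT, NaOH/glycine stop; fluorescence Ex 365/Em 440; AC50 from a titration from 0.6 nM upwards.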
Lysosomal acid glucosylceramidase (Homo sapiens), sequence (P04062 whole entry, looked up): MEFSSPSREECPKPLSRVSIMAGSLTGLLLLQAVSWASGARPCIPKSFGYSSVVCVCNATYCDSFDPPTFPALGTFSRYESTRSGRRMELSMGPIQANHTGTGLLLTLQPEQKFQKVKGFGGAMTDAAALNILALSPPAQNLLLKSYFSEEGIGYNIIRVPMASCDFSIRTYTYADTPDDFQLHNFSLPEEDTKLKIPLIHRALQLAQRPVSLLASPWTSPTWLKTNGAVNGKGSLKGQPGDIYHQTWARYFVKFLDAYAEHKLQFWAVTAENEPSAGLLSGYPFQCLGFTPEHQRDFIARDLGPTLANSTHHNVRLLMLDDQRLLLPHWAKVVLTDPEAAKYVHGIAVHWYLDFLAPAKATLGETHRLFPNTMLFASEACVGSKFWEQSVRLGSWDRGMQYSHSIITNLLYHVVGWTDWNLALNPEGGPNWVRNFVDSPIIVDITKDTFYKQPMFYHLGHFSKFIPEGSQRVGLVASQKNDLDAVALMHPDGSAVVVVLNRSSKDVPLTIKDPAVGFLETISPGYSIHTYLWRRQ

A short description of assay [4]: Cell Viability - BJ (AID 421).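 Note: potency is the fitted concentration of half-maximal effect; cells exposed to compound for 40 hours at 37 °C before readout.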 The note with it: BJ fibroblast viability, qHTS. The procedure, abridged:
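Cytotoxicity as drop in intracellular ATP (CellTiter-Glo, 20 min RT) after 40 hr compound exposure of BJ fibroblasts at 37 °C. Titrations scaled between DMSO and 100 uM tamoxifen, Hill-fitted for AC50.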

A short description of assay [5]: Cell Viability - Jurkat (AID 426;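 active = dose-dependent loss of cell ATP signal giving a full or clear fitted curve, ranked by lower potency value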;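 note: potency is the fitted concentration of half-maximal effect; cells exposed to compound for 40 hours at 37 °C before ATP read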). The note with it: qHTS. In outline: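 Cytotoxicity taken as drop in cellular ATP (CellTiter-Glo luminescence, 20 min room temperature) after 40 hr, 37C treatment of 5000 Jurkat Clone E6-1 cells per well; concentration-response fitted with Hill equation for AC50.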
Assay [6] is described as follows: Cell Viability - Hek293 (AID 427;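 active = compounds whose dose-response curve shows a full or clear partial loss of cell viability, called from curve shape rather than a numeric limit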;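 note: potency is the fitted concentration of half-maximal effect; cells exposed to compound for 40 hours at 37 °C before reading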). The settings on record: qHTS. In outline: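 Luminescent ATP content (CellTiter-Glo, 20 min at room temperature) was measured after a 40 hr, 37 °C compound exposure of HEK293 cells. AC50 values came from Hill-equation fits of qHTS concentration-response data normalized to DMSO and 100 uM tamoxifen.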
The nature of assay [7]: Cell Viability - HepG2 (AID 433).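 Note: potency is the fitted concentration of half-maximal effect; cells exposed to compound for 40 hours.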 The settings on record: qHTS. The procedure, abridged: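 HepG2 cells, 1500 per well, treated 40 hr at 37 °C in complete medium; viability from intracellular ATP by CellTiter-Glo luminescence. Normalized to DMSO and 100 uM tamoxifen; AC50 from Hill fit of qHTS concentration-response.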
The nature of assay [8]: Cell Viability - MRC5 (AID 434).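 Note: potency is the fitted concentration of half-maximal effect; cells exposed to compound for 40 hours at 37 °C; potency reflects cytotoxicity seen as loss of intracellular ATP.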 The settings on record: MRC5 lung fibroblast viability, qHTS. In outline:
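ATP luminescence read-out (CellTiter-Glo, 20 min RT) after 40 hr, 37 °C compound exposure of 1500 MRC5 cells/well. Data normalized to DMSO (basal) and 100 uM tamoxifen (100% inhibition); AC50 from standard Hill equation.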

Assay [9] can be described thus: Cell Viability - SK-N-SH (AID 435).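 Note: potency is the fitted concentration of half-maximal effect; compound exposure lasted 40 h at 37 °C.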 The note with it: SK-N-SH neuroblastoma cell viability qHTS. The procedure, abridged: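 SK-N-SH neuroblastoma cells (1500/well) treated 40 h at 37 °C in complete medium; viability read as cellular ATP by CellTiter-Glo luminescence. Normalized to DMSO and 100 uM tamoxifen; AC50 from Hill fits of qHTS concentration-response.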

A number with no mark means an inactive call. Results filed as inconclusive are left out. Active and inactive are the calls of the source. Unless noted, calls come from the whole dose curve.

Turning to `O=C(Cn1ccnc1[N+](=O)[O-])NCCO`, in assay [1], the outcome was inactive. In addition, the Potency result in assay [2] is “inactive”.
Turning to `Cc1c(NC(C)C)c(=O)n(-c2ccccc2)n1C`, the call in [1] was inactive. For the same molecule, the Potency in assay [2] is 0.0398 µM (active).
In the case of `CCCCC1(COC(=O)CCC(=O)O)C(=O)N(c2ccccc2)N(c2ccccc2)C1=O`, the outcome in assay [1] was inactive.
Turning to `CCc1cccc(CC)c1NC(=O)CN(CC(=O)O)CC(=O)O`, the molecule was called inactive in assay [1]. In addition, the Potency entry in assay [2] was “inactive”.
Turning to `CC1(C)S[C@@H]2[C@H](NC(=O)C(C(=O)O)c3ccccc3)C(=O)N2[C@H]1C(=O)O` (stereo partly specified), the molecule was called inactive in assay [1].
Turning to `O=C(O)CCCc1ccccc1`, the call in [1] was inactive.
Regarding `C[C@@H]1CCC[C@H](C)N1`, in assay [1], the outcome was inactive. The Potency entry in assay [2] was “inactive”.
As to `Cn1c(=O)c2c(ncn2CCO)n(C)c1=O`, the molecule was called inactive in assay [1]. The Potency entry in assay [2] is “inactive”.
`NS(=O)(=O)c1ccc(C(=O)O)cc1`: the Potency in [3] is over 11.4 µM. Besides, the molecule was classed as inactive in [1]. In addition, in [2], the Potency result was “inactive”.
For the molecule `NCc1ccc(S(N)(=O)=O)cc1`, the molecule was called inactive in assay [1]. For the same molecule, the Potency result in assay [2] was “inactive”.
Regarding `CC[N+](CC)(CC(=O)Nc1c(C)cccc1C)Cc1ccccc1`, the result in [1] was inactive. Besides, the Potency result in [2] is “inactive”.
As to `CC1CCc2cc(F)cc3c(=O)c(C(=O)O)cn1c23` (stereo unspecified), the molecule was called inactive in assay [1].
As to `O=C(O)c1ccccc1OP(=O)(O)O`, the outcome in [1] was inactive. The Potency result in assay [2] was “inactive”.
With `Cc1ncc(CO)c(CN)c1O`, the Potency in [3] is over 11.4 µM. The outcome in assay [1] was inactive.
As to `O=S1(=O)OC(c2ccc(O)cc2)(c2ccc(O)cc2)c2ccccc21`, the Potency in assay [3] was over 11.4 µM. Further, in assay [1], the molecule was called inactive.
With `CC(=O)[C@@]1(O)CC[C@H]2[C@@H]3C[C@H](C)C4=CC(=O)C=C[C@]4(C)[C@@]3(F)[C@@H](O)C[C@@]21C`, in assay [1], the molecule was classed as inactive.
Same read-out and setting: the same measure for `CCS(=O)(=O)CCn1c([N+](=O)[O-])cnc1C`: “inactive”; for `CN1CCCN=C1COC(=O)C(O)(c1ccccc1)C1CCCCC1` (stereo unspecified): “inactive”.
In the case of `CC(C)=CCC/C(C)=C/CO`, the Potency in assay [3] is over 11.4 µM. Further, in assay [1], the molecule was called inactive.
Regarding `Cc1cccc(Nc2ccccc2C(=O)O)c1C`, the molecule was classed as inactive in assay [1]. In addition, the Potency in [2] is 5.01 µM (active).
With `NC(N)=NS(=O)(=O)c1ccc(N)cc1`, the outcome in assay [1] was inactive. Also, the Potency entry in assay [2] is “inactive”.
For `COc1ccc(NS(=O)(=O)c2ccc(N)cc2)nn1`, the result in assay [1] was inactive.
Still for that read-out and setting: as for `OC(CCN1CCCC1)(c1ccccc1)C1CCCCC1` (stereo unspecified), the entry is “inactive”; as for `CC(=O)N[C@@H](CC(C)C)C(=O)O`, “inactive”; as for `NC(N)=NCCN1CCCCCCC1`, “inactive”.
On to `CCN(CC)CCc1nc(-c2ccccc2)no1`, for which the result in assay [1] was inactive. The Potency in assay [2] was 5.01 µM (active).
For the molecule `CCCNC(C)(C)COC(=O)c1ccccc1`, the outcome in [1] was inactive.
Regarding `CN1C(C)(C)CCCC1(C)C`, the result in assay [1] was inactive.
Same read-out and setting: the same measure for `Cc1c(NC(=O)c2cccnc2)c(=O)n(-c2ccccc2)n1C`: “inactive”; for `NC(=O)CC[C@@H](N)C(=O)O`: “inactive”.
Consider `CC(=O)SC[C@@H](Cc1ccccc1)C(=O)NCC(=O)OCc1ccccc1`, for which the outcome in [1] was inactive. The Potency in assay [2] is 2.51 µM (active).
In the case of `NS(=O)(=O)c1cc2c(cc1C(F)(F)F)NCNS2(=O)=O`, the call in assay [1] was inactive.
`O=C(O)COC(=O)Cc1ccccc1Nc1c(Cl)cccc1Cl`: in [1], the molecule was called inactive. The Potency result in assay [2] is “inactive”.
Regarding `CC(=O)Nc1cccc(O)c1`, the Potency in assay [4], in [5], in [6], in [7], in [8] and in [9] was over 92 µM throughout.
For `CCN(CC)C(=O)c1cccc(C)c1`, the Potency in assay [4], in [5], in assay [6], in assay [7], in [8] and in assay [9] was over 92 µM each time.
Regarding `C[N+](C)(C)CC[N+]1(C)Cc2c(Cl)c(Cl)c(Cl)c(Cl)c2C1`, in assay [2], the Potency result is “inactive”.
In the case of `CC(=O)OCC(COC(C)=O)OC(C)=O`, the Potency in [4], in assay [5], in [6], in assay [7], in [8] and in [9] was over 92 µM in each case.
With `Cc1cc(C)nc(NS(=O)(=O)c2ccc(N)cc2)n1`, in assay [1], the result was inactive. Besides, the Potency entry in assay [2] was “inactive”. The Potency in assay [4], in assay [5], in assay [6], in assay [7], in assay [8] and in [9] was over 92 µM each time.
Consider `CN/C(=C\[N+](=O)[O-])NCCSCc1csc(CN(C)C)n1`, for which the molecule was classed as inactive in assay [1]. For the same molecule, the Potency result in assay [2] was “inactive”.
`Cc1cc(=O)[nH]c(=S)[nH]1`: the Potency in assay [4], in assay [5], in assay [6], in assay [7], in [8] and in [9] was over 92 µM throughout.
For `O=C(O)CCCCC1CCSS1` (stereo unspecified), the Potency in [4], in [5], in [6], in assay [7], in [8] and in [9] was over 92 µM throughout.
On to `COc1ccc2cc(CCC(C)=O)ccc2c1`, for which the molecule was classed as inactive in assay [1]. Further, the Potency in [2] is 0.398 µM (active).
Regarding `CCCCOC(=O)c1ccc(N)cc1`, the result in assay [1] was inactive. For the same molecule, the Potency in [4], in assay [5], in assay [6], in [7], in assay [8] and in assay [9] was over 92 µM each time.
